Results as given in the supplement of paper PMC10105736.
A number with no mark means an inactive call.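 Rule for the calls: active = MAPPIT score above the 99th percentile of random reference set scores in the same batch; inactive = at or below it.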

Assays:
Experiment in all cases: MAPPIT interaction score (arbitrary units); higher = stronger binary interaction signal, active = hit call of the paper
Baldspot = conditions: MAPPIT configuration: N-C; pair source set: screen_4
EMC5 = conditions: MAPPIT configuration: N-C; pair source set: screen_3
Ude = conditions: MAPPIT configuration: N-C; pair source set: screen_3
Bet1 = conditions: pair source set: Lit-BM-16
Bfc = conditions: MAPPIT configuration: N-C; pair source set: screen_4
CG17376 = conditions: MAPPIT configuration: N-N; pair source set: screen_1
CG42565 = conditions: MAPPIT configuration: N-C; pair source set: screen_4
CG42688 = conditions: MAPPIT configuration: N-C; pair source set: screen_4
aspr = conditions: MAPPIT configuration: N-N; pair source set: Curagen_low_conf
fok = conditions: MAPPIT configuration: N-C; pair source set: screen_3
BicD = conditions: MAPPIT configuration: N-C; pair source set: Lit-BM-16
BORCS6 = conditions: MAPPIT configuration: N-C; pair source set: screen_3
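Note: HEK293T cells with Epo stimulation, STAT-responsive firefly luciferase reporter, fold induction versus unstimulated cells divided by the larger fold induction of two negative controls lacking either bait or prey.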

B1: oxt (protein)
chain: MEQSVSARWLKRYRAFFLILLLIVAIQLFLAYKSLDIVGGGSGSGFDAAEAPASPPPPHAQARVQPPARTKLTAQQLGFQPECDILAREAISALQRAKTKDCREHIAQIACAIQAGRFYAPQLRSSCPAGNHTANVSLGCFKDEKDRRLLAGYYSSSKTSNSPAKCVELCLQSGYPYAGVQYGRECFCGYDPPPKASKLPDSSCNTKCLGNAKEICGGFYAMNIYETGIAKFTAQLAATTPSEETKRVRIAFLLTLNGRALRQVHRLLKALYAPEHVYYIHVDERQDYLYRKLLELESKFPNIRLARKRFSTIWGGASLLTMLLQCMEDLLQSNWHWDFVINLSESDFPVKTLDKLVDFLSANPGRNFVKGHGRETQKFIQKQGLDKTFVECDTHMWRIGDRKLPAGIQVDGGSDWVALSRPFVGYVTHPREDDELLQALLKLFRHTLLPAESFFHTVLRNTKHCTSYVDNNLHVTNWKRKQGCKCQYKHVVDWCGCSPNDFKPEDWPRLQATEQKSLFFARKFEPVINQAVLLQLEEWLYGPYTSEYANLHGYWQSLYHHEDVHGSGDDLARSIGDSVMRLSARQAKLYPLELIELTHYLHRDQYKGFLVRYRARGSTGKPLHLETRVRPTQQGKLARNARFSKRLRNFEVSTDFDQKEQIARNFGKLLGPQSDLLLSYTLQANADSGAASHSYNLTLLWIDPLGRLQDFNELHVEDSTSDVINHSKTLLKHPITPGIWTAKLIGRNSIYAQLKFLIAPLAYYKGYPLAKSSDAEALNAGLTVALPEDFEMPVEWQQHLQTDDEQFTMREESLAKGKMLGQELHSWIDGLVGQFFQLRESCVVEADSEVSLPLCSDAPWSSLAPDPKSDVDALLK
B1 was tested. Which MAPPIT interaction score (Baldspot) did it give?
Its MAPPIT interaction score is 0.0528.

What about the MAPPIT interaction score (EMC5) of the same binder?
The MAPPIT interaction score was -0.000675.

What about the MAPPIT interaction score (Ude) of the same binder?
The MAPPIT interaction score was 0.189.

B2: Gos28 (protein)
chain: MGGSSYDVLRKQARSLENEIDLKLVAFSKIGAGSGGGGSGGLGGVDTSPLLGEHVFDSLSEEIEQMLEKLSSLNESMSDLPASGAAAMHTLQRHREILQGYRQEFNKICANHTMRIEREELLRGSGLATSSGSPSISGLNRREMYLKESGHLNSASHLVNDQINIAIETRDHLHAQRQAFKRLQTRFNDISNRFPLISSLIQRINIKKRRDSLILGAVIGFCVILLLLYAFN
Which results are given for B2?
MAPPIT interaction score (Bet1; MAPPIT configuration: N-C): -0.272; MAPPIT interaction score (Bet1; MAPPIT configuration: N-N): -0.1

B3: disco (protein)
chain: MEHIMNPFMSPAYLLGHGPHSHQHVHSHLPSHPQPNAASPASSPGGSSGSGSGSAAGSGTGSGSSLKPRRWGSPPINLAGQFINPATGKKRVQCSICFKTFCDKGALKIHFSAVHLREMHKCTVEGCNMVFSSRRSRNRHSANPNPKLHSPHIRRKISPHDGRTAQQFPVFSPGTAAAAAAVAGRLPVAFPGLLPPPPPHHGHHPYVMFGGQAGLHGLGLLSTGCQDPDSGSVDNEQDADPEDDNDFVYVDMQANSSSPAASSEDQEEHERDNEQDEEMHCSLSLASSSSIAADEERAADQPLDFSLHKRRKSEQDREQEQEQEQEREREAEKEQEQDVESDKEHEPEQEHELEREKRSPSDAFSMDQLLGKRKRHDSTASSSACSTAAASSASSSSASASANPPQTSIKMDLDPDSDSAYMTSRRQMLPLPVLDLEEHHHLRLLQTQMFAAAAAAAATSQAPPTAFLPAGSPVDLAKDSPPMWSLLSEMYRSMLLKTQHQQYNHHHQLQQQHQQEQHHHLTLSHHHQEQHHHLGHHHMGHHHHHHHQHHQQQPQQQSPAATNAPISV
B3 was tested. Which MAPPIT interaction score (Bfc) did it give?
The MAPPIT interaction score was 1.54.

And the MAPPIT interaction score (CG17376)?
Its MAPPIT interaction score is 0.354.

And the MAPPIT interaction score (CG42565)?
The MAPPIT interaction score was 2.57.

What about the MAPPIT interaction score (CG42688) of the same binder?
The MAPPIT interaction score was 2.18.

And the MAPPIT interaction score (aspr)?
The MAPPIT interaction score was -0.256.

What about the MAPPIT interaction score (fok) of the same binder?
The MAPPIT interaction score was 0.776.

B4: BicD (protein)
chain: MSSASNNGPSADQSVQDLQMEVERLTRELDQVSSASAQSAQYGLSLLEEKSALQQKCEELETLYDNTRHELDITQEALTKFQTSQKVTNKTGIEQEDALLNESAARETSLNLQIFDLENELKQLRHELERVRNERDRMLQENSDFGRDKSDSEADRLRLKSELKDLKFRETRMLSEYSELEEENISLQKQVSSLRSSQVEFEGAKHEIRRLTEEVELLNQQVDELANLKKIAEKQMEEALETLQGEREAKYALKKELDGHLNRESMYHISNLAYSIRSNMEDNASNNSDGEEENLALKRLEADLSTELKSPDGTKCDLFSEIHLNELKKLEKQLESMESEKTHLTANLREAQTSLDKSQNELQNFMSRLALLAAHVDALVQLKKQIDVKEQGKEGGQKKDELEQQLRALISQYANWFTLSAKEIDGLKTDIAELQKGLNYTDATTTLRNEVTNLKNKLLATEQKSLDLQSDVQTLTHISQNAGQSLGSARSTLVALSDDLAQLYHLVCTVNGETPTRVLLDHKTDDMSFENDSLTAIQSQFKSDVFIAKPQIVEDLQGLADSVEIKKYVDTVSDQIKYLKTAVEHTIDMNKHKIRSEGGDALEKVNTEEMEELQEQIVKLKSLLSVKREQIGTLRNVLKSNKQTAEVALTNLKSKYENEKIIVSDTMSKLRNELRLLKEDAATFSSLRAMFAARCEEYVTQVDDLNRQLEAAEEEKKTLNQLLRLAVQQKLALTQRLEEMEMDREMRHVRRPMPAQRGTSGKSSFSTRPSSRNPASSNANPF
B4 was tested. Which MAPPIT interaction score (BicD) did it give?
The MAPPIT interaction score was -0.381.

B5: Blos1 (protein)
chain: MLTSMVKEHHKEQAKRKQEQEVRRKEAIEASNELTQSLVDTLNVGVAQAYLNQKRLDAEAKQLHLGATNFAKQTHQWLQLIDQFSTALKDLGDVENWARSIEGDMHTINQTLELAYKASRATQTSSGAGTSLEASTSASASANPSAT
For B5, which MAPPIT interaction score (BORCS6) is on record?
Its MAPPIT interaction score is 2.8.
